Potency data for 103 compounds are collected here from PubChem BioAssay AID686978 (National Center for Advancing Translational Sciences (NCATS), 2013).

About 64,000 (15%) of roughly 420,000 compounds were called active. Roughly 27% stayed inconclusive and do not appear here. Calls follow the shape of the dose curve; as a rule, active = well fitted inhibition curve with a large enough effect; inconclusive = small, poorly fitted or top-dose-only effect; inactive = flat fitted curve, though single readings scatter. A selection follows. Entries that show only a call come without a potency.
Potency is read from the fitted curve at half-maximal effect.

The assay is described as follows: qHTS for Inhibitors of human tyrosyl-DNA phosphodiesterase 1 (TDP1): qHTS in cells in absence of CPT. Also: nearly all actives have a fitted effect of over 55% in size. Conditions: DT40 Tdp1-/- hTDP1 cells, no CPT, ATP luminescence, 48 h; activity change, negative = growth inhibition: at 46.2 µM (top of the series). An outline of the steps: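 Readout: luminescence from CellTiter-Glo after 30 min in the dark at RT. Cells: DT40 Tdp1-/- with stable hTDP1, 400/well. Exposure: compounds alone, ≥48 hr, 37 °C.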
For orientation: In qHTS, concentration-response curves come from the screen itself.
As to `CC(=O)Nc1ccc(S(=O)(=O)Oc2ccc(/C=N/N=C3/NC(=O)C(CC(=O)O)S3)cc2)cc1` (stereo not drawn), the Potency result is “inactive”.
Consider `COc1ccccc1-c1cc(C(F)(F)F)nc(S(=O)(=O)CCCC(=O)Nc2cc(C)ccc2O)n1`, for which the Potency result was “inactive”.
`CCCCn1nc(C(=O)OCC(=O)Nc2sccc2C(N)=O)c2ccccc2c1=O`: the Potency entry is “inactive”.
Under `COc1ccc([C@H]2N[C@]3(CCCN(Cc4ccco4)C3=O)[C@H]3C(=O)N(C)C(=O)[C@@H]23)cc1` stands “inactive”.
With `c1ccc(Nc2n[nH]nc2-c2ccccc2)cc1`, the Potency entry is “inactive”.
Consider `O=C(COC(=O)c1ccccn1)NNC(=O)c1ccc([N+](=O)[O-])cc1`, for which the Potency entry is “inactive”.
For `CNC(=O)C(NC(=O)c1ccccc1)=C(C)C`, the Potency entry was “inactive”.
For `Clc1ccc(-c2nnc(SCc3nc4ccccc4s3)o2)cc1`, the Potency entry was “inactive”.
For the compound `COc1ccc(C)cc1S(=O)(=O)N1CCN(S(=O)(=O)c2cc(C(=O)O)ccc2C)CC1`, the Potency entry is “inactive”.
`CC(C)[C@@H](C(=O)O)N(Cc1cccc(CN([C@H](C(=O)O)C(C)C)S(C)(=O)=O)c1)S(C)(=O)=O`: the Potency entry was “inactive”.
As for `O=C(NCCC1=CCCCC1)c1ccc(Cl)c([N+](=O)[O-])c1`, the Potency is 16.4 µM (active).
Regarding `COc1cccc(-c2cccc(NC(=O)C3CCN(C4CCC4)CC3)c2)c1`, the Potency result was “inactive”.
Under `O=C(c1ccc2c(c1)OCO2)N1CCOCC1` stands “inactive”; under `Cc1ccccc1CC1(CO)CCCN(C(=O)c2cc(-c3ccccc3)no2)C1` (stereo not drawn), 29.1 µM (active).
As for `O=[N+]([O-])c1ccc2c(c1)C(O)n1nc(-c3ccccc3)nc1S2` (stereo not drawn), the Potency entry is “inactive”.
Consider `O=C(CC1N=C2c3ccccc3N=C(SCc3ccccc3Cl)N2C1=O)NCc1ccco1` (stereo not drawn), for which the Potency result is “inactive”.
For the compound `Oc1[nH]c2ccc(Br)cc2c1N=Nc1nn[nH]n1`, the Potency result was “inactive”.
`CCC(=O)NC(NCC1CCCO1)C(Cl)(Cl)Cl` (stereo not drawn): the Potency entry was “inactive”.
With `CCN1C(=O)C(=O)N(CC(=O)Nc2cc(C)ccc2C)C1=O`, the Potency result is “inactive”.
The value for `Cc1cc(C)c(C#N)c(SCc2ccc3c(c2)OCO3)n1` was “inactive”.
Under `O=C(CSc1nc2[nH]c(=O)[nH]c(=O)c2s1)Nc1cccc(F)c1` stands “inactive”.
With `CNC(=S)NNC(=O)c1ccc(N(C)C)cc1`, the Potency result was “inactive”.
As for `CC(C)(C)NCC(O)COc1cccc2[nH]c(=O)[nH]c12` (stereo not drawn), the Potency entry was “inactive”.
On to `CC(=O)N1CCSc2ccc(S(=O)(=O)N3CCC(C)CC3)cc21`, for which the Potency was 14.6 µM (active).
`Cc1ccc(NC(=O)CSc2nn3c(=O)c(C)nnc3s2)cc1Cl`: the Potency entry is “inactive”.
For `Cc1cc(Cl)ccc1C(=O)C1CCCN(C(=O)c2nonc2C)C1` (stereo not drawn), the Potency result is “inactive”.
As to `O=C(Nc1cccc(-c2cscn2)c1)C1CCN(Cc2ccsc2)CC1`, the Potency entry was “inactive”.
Regarding `COC(=O)c1cc2nc(-c3ccccc3)cc(C(F)(F)F)n2n1`, the Potency entry is “inactive”.
For `COc1ccc(CN2CCC(n3nccc3NC(=O)CCCc3ccccc3)CC2)cc1C`, the Potency is 29.1 µM (active).
With `CCOC(=O)C1CCCN(C(=O)C2CCN(c3nnc(-n4cccc4)s3)CC2)C1` (stereo not drawn), the Potency entry is “inactive”.
Under `N/C(=N\OC(=O)CCC1CCCCC1)c1ccccn1` stands “inactive”; under `Cc1noc(COc2ccccc2OCC(O)CNC(C)(C)C)n1` (stereo not drawn), “inactive”; under `COCCNc1ncnc2c1ncn2[C@H]1CN(Cc2ccc(OC)cc2)C[C@@H](CO)O1`, “inactive”.
On to `CCCCC(c1nnnn1CS(=O)(=O)c1ccc(C)cc1)N1CCC(C(N)=O)CC1` (stereo not drawn), for which the Potency result is “inactive”.
On to `COc1cc(-c2nnn(CC(=O)NCc3ccccc3)n2)cc(OC)c1OC`, for which the Potency is 14.6 µM (active).
For the compound `CCCn1c(N)c(N(CCOC)C(=O)C2CCCC2)c(=O)[nH]c1=O`, the Potency result was “inactive”.
For the compound `CC(C)(C)C(=O)Nc1ccc(C(=O)N/N=C/c2ccccc2OC(=O)c2ccc(Cl)cc2Cl)cc1`, the Potency was 11.6 µM (active).
As for `CC(C)=C1C2CCC1C1C(=O)N(NC(=O)c3ccco3)C(=O)C21` (stereo not drawn), the Potency result is “inactive”.
The value for `CN(CC(=O)Nc1ccc(S(=O)(=O)N2CCCC2)cc1)Cc1ccc(Cl)c(Cl)c1` was 18.4 µM (active); that for `CCOC(=O)c1sc(=NC(=O)/C=C/c2cccs2)n(C)c1C` was “inactive”; that for `O=C(NCCCN1CCOCC1)c1ccc([N+](=O)[O-])cc1[N+](=O)[O-]` was “inactive”.
With `CCN(CC)C(=O)CSc1nnc(-c2cccc(OC)c2)o1`, the Potency result is “inactive”.
Turning to `Cc1nc(C(F)(F)F)ccc1C(=O)N1CCC1(C)C(=O)NS(=O)(=O)c1ccccc1Cl` (stereo not drawn), the Potency entry was “inactive”.
Consider `O=S1(=O)CC(N2CCN(CCO)CC2)CN1C1CCCC1` (stereo not drawn), for which the Potency result was “inactive”.
For the compound `Cc1cc(C)cc(Oc2nc3c(C)cccn3c(=O)c2/C=C(\C#N)C(=O)NC2CCS(=O)(=O)C2)c1` (stereo not drawn), the Potency is 13 µM (active).
For the compound `Cc1ccc(CCN2CC(C(=O)NCCc3ccccc3)CC2=O)cc1` (stereo not drawn), the Potency result was “inactive”.
With `CN(C)C(=O)c1ccc(-c2cncnc2Nc2ccccc2)cc1`, the Potency result is “inactive”.
The value for `Cc1cccc(C)c1OCC(=O)NC(Cc1c[nH]c2ccccc12)C(=O)O` (stereo not drawn) was “inactive”.
As for `CCOC(=O)c1ccc(N2C(=O)CC(N(C)Cc3ccccc3)C2=O)cc1` (stereo not drawn), the Potency result was “inactive”.
As for `CCCOC(=O)C1=C(C)NC2=C(C(=O)C(C(=O)OC)C(C)C2)C1c1ccc(N(C)C)cc1` (stereo not drawn), the Potency result is “inactive”.
Under `CCCCCCc1cc2cc(-c3nnc(-c4ccccc4)o3)c(=O)oc2cc1O` stands 20.6 µM (active); under `Cc1ccc(C(=O)N2CCN(S(=O)(=O)N3CCOCC3)CC2)cc1`, “inactive”; under `COc1ccc(N2CCN(CCNC(=O)Nc3cc(Cl)ccc3Cl)CC2)cc1`, “inactive”.
With `COc1cccc(C(O)Cc2nc3ccccc3n2C)c1OC` (stereo not drawn), the Potency result is “inactive”.
`COc1ccc(NC(=O)CCNC(=O)Cn2ccc3ccccc3c2=O)c(OC)c1`: the Potency entry is “inactive”.
In the case of `O=C(COc1ccc(Cl)cc1)NC(=S)Nc1ccccc1N1CCOCC1`, the Potency entry was “inactive”.
`CC(C)c1cccc(C(C)C)c1Nc1cn[nH]c1`: the Potency was 20.6 µM (active).
Under `Cc1ccc(C(=O)O)cc1S(=O)(=O)NCC1CCCO1` (stereo not drawn) stands “inactive”; under `Cc1ccsc1C(=O)NNC(=O)COc1ccc(Br)cc1`, “inactive”.
Take `COC(=O)C1CC2=C(CC(C)(C)CC2=O)N(c2ccccc2)C1=O` (stereo not drawn): the Potency result was “inactive”.
Take `CN1CCc2c(sc3c2c(NCc2ccco2)nc2nnnn23)C1`: the Potency is 18.4 µM (active).
For `CCOC(=O)c1csc(NC(=O)c2ccc(S(=O)(=O)N3CCCC3)cc2)n1`, the Potency result is “inactive”.
With `Cc1ccc(S(=O)(=O)NCC(=O)OCC(=O)N2CCc3ccccc32)cc1`, the Potency result was “inactive”.
Turning to `CC1(C)CC(O)C(CCC(O)c2ccccc2)C(C)(C)N1` (stereo not drawn), the Potency entry is “inactive”.
Regarding `CSc1ncc(Cl)c(C(=O)Nc2ccc(S(=O)(=O)N3CCCC(C)C3)cc2)n1` (stereo not drawn), the Potency is 14.6 µM (active).
Regarding `COc1ccc([C@H]2CC(=O)C=C(c3ccc(CO)cc3)C2)cc1`, the Potency entry was “inactive”.
On to `COC(=O)c1ccc2c(=O)n(CC3CCCO3)c(=S)[nH]c2c1` (stereo not drawn), for which the Potency entry is “inactive”.
On to `COc1cc(OC)cc(C(=O)Nc2ccc(-c3nc4ccccc4o3)c(O)c2)c1`, for which the Potency is 16.4 µM (active).
Under `CCC1(c2ccccc2)NC(=O)N(CC(=O)c2ccc3c(c2)OCO3)C1=O` (stereo not drawn) stands “inactive”; under `CN(c1ccc(OCC(=O)NC2=NCCS2)cc1)S(=O)(=O)c1ccc(F)cc1`, “inactive”.
`COCCNC(=O)C(OC(=O)c1cccs1)c1ccc(F)cc1` (stereo not drawn): the Potency entry was “inactive”.
Regarding `Cc1nnc(SCC(=O)NCCOc2ccc(Cl)cc2)n1-c1ccccc1`, the Potency entry was “inactive”.
`Cc1ccc(Oc2nc3ccccc3n3c(C)nnc23)cc1`: the Potency entry was “inactive”.
`Cc1nc2cc(NCc3cccs3)ccc2n1C`: the Potency entry is “inactive”.
As to `COc1ccc(C)cc1NC(=S)N1CCOCC1`, the Potency result was “inactive”.
The value for `Cc1ccc(S(=O)(=O)/N=C(/Nc2ccccn2)c2ccc(Cl)cc2)cc1` was “inactive”; that for `Cc1c(C(=O)NCc2ccccc2Br)oc2ccc3c(c12)C(=O)CC(C)(C)O3` was 16.4 µM (active); that for `O=C(c1cc(-c2ccc(O)cc2)on1)N1CCOCC1` was “inactive”.
Consider `Cc1ccc(C(C)C)c(OCCSc2nc3ccccc3n2CC(=O)O)c1`, for which the Potency entry was “inactive”.
With `CC(Nc1nc(N2CCOCC2)nc2ccccc12)c1ccccc1` (stereo not drawn), the Potency is 18.4 µM (active).
As for `Cc1ccc(S(=O)(=O)N(C)C)cc1NC(=O)COC(=O)c1c(C)noc1C`, the Potency entry was “inactive”.
Consider `CCN(CC)S(=O)(=O)c1ccc(NC(=O)CN(c2cccc(F)c2)S(C)(=O)=O)cc1`, for which the Potency result was “inactive”.
Turning to `CC(C)(C)N1C(=O)c2c(C(=O)OCc3ccccc3)[nH]c(-c3ccccc3)c2C1=O`, the Potency result was “inactive”.
Take `Cc1cc2c3ccccc3[nH]c(=O)n2n1`: the Potency entry was “inactive”.
With `CC(Nc1ccccc1)c1cccnc1` (stereo not drawn), the Potency entry was “inactive”.
As to `Cc1ccc(NC(=S)NCCN2CCOCC2)cc1`, the Potency entry was “inactive”.
For the compound `Cc1ccc(S(=O)(=O)c2c[nH]c3ccc(C)cc3c2=O)cc1`, the Potency result was “inactive”.
As to `CN1CCN(c2cc(=O)n(-c3ccc(Cl)cc3)c(=O)[nH]2)CC1`, the Potency entry is “inactive”.
Under `O=C(CSc1nnc(-c2ccco2)o1)NCC(=O)c1ccccc1` stands “inactive”; under `CCCCCCn1c(CN2CCCCC2)nc2c1c(=O)n(C)c(=O)n2C`, 20.6 µM (active); under `Cn1c(SCC(=O)Nc2ccc(Br)cc2F)nnc1-c1ccco1`, “inactive”.
With `O=C1OC(C(O)CO)C(O)=C1O` (stereo not drawn), the Potency entry is “inactive”.
In the case of `O=c1[nH]c(CSc2ncc(-c3ccc(F)cc3)n2Cc2ccco2)nc2ccccc12`, the Potency is 20.6 µM (active).
Turning to `O=C(NNC(=O)c1ccc(Cl)nc1)c1ccc(Br)cc1`, the Potency result was “inactive”.
In the case of `CCCN(CCC)c1ccc(C(O)c2nnc(-c3ccccc3)o2)cc1` (stereo not drawn), the Potency result is “inactive”.
Under `Cc1ccc(NC(=O)CSc2nnc(CNC(=O)c3ccccc3F)o2)cc1` stands “inactive”.
Consider `CC(C)(CSc1nncn1/N=C/c1ccco1)NS(=O)(=O)c1ccc(Cl)cc1`, for which the Potency result is “inactive”.
As to `COCc1cc(=O)n2[nH]c(C)c(-c3ccccc3)c2n1`, the Potency result is “inactive”.
For `Cc1cccc(C(=O)Nc2ccc(CC(=O)O)cc2)c1`, the Potency entry was “inactive”.
As for `O=C(/C=C/c1ccco1)Nc1cccc(-c2nc3ccccc3[nH]2)c1`, the Potency was 23.1 µM (active).
For the compound `CCOC(=O)C1=C(c2ccccc2)Nc2ncnn2C1c1ccc(Cl)cc1` (stereo not drawn), the Potency was 18.4 µM (active).
Turning to `O=C(OCCN1C(=O)c2ccccc2C1=O)[C@@H]1CC(O)CN1S(=O)(=O)c1ccccc1[N+](=O)[O-]` (stereo partly drawn), the Potency result is “inactive”.
As to `CCN1CCN(Cc2c(O)ccc3c(=O)c(-c4ccc(OC)c(OC)c4)c(C(F)(F)F)oc23)CC1`, the Potency result is “inactive”.
